From ChEMBL document CHEMBL1961873, “Compounds: GSK PKIS; Assays: Nanosyn kinase panel” (2012)

Target: RAF proto-oncogene serine/threonine-protein kinase (Homo sapiens) (UniProt P04049)
Conditions: at 0.1 µM
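Note: values are mean CRAF kinase inhibition from profiling of the GSK Published Kinase Inhibitor Set.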

Sequence of RAF proto-oncogene serine/threonine-protein kinase (Homo sapiens) (P04049 whole entry): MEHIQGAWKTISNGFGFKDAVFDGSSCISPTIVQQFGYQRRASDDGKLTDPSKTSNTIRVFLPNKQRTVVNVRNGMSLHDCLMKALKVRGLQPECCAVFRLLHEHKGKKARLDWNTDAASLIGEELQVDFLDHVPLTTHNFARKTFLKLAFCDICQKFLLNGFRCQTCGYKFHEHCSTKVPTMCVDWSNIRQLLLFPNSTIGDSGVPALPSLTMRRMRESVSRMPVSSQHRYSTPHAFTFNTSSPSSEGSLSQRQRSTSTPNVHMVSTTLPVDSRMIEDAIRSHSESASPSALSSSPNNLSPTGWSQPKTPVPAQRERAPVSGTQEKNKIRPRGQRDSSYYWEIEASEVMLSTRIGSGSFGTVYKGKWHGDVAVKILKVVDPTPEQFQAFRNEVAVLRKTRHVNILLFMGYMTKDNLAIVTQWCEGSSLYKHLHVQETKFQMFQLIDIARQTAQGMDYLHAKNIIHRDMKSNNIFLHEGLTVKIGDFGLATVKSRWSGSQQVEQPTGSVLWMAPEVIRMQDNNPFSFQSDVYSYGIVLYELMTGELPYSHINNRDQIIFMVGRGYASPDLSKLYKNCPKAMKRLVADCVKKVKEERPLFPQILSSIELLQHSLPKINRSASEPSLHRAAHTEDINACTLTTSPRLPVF

| Structure (SMILES) | inhibition [%] |
| --- | --- |
| Fc1ccc(-c2nn3ccccc3c2-c2ccncc2)cc1 | -1.45 |
| NS(=O)(=O)c1ccc(N/N=C2\C(=O)Nc3ccc4ncccc4c32)cc1 | -0.71 |
| CCc1nn2ncccc2c1-c1ccnc(NC2CC2)n1 | 0.39 |
| O=C(Nc1n[nH]c2cc(-c3ccc(F)cc3)ccc12)C1CC1 | 1.6 |
| CCCN1CCC(c2ccc(Nc3nc(Nc4cc(F)ccc4C(N)=O)c4cc[nH]c4n3)c(OC)c2)CC1 | 7.25 |
| CCCN(CCS(C)(=O)=O)Cc1ccc(-c2ccc3ncnc(Nc4ccc(OCc5cccc(F)c5)c(Cl)c4)c3c2)o1 | 1.57 |
| CCn1cc(-c2ccnc3[nH]ccc23)c(-c2cccc(NC(=O)Nc3ccc(OCc4ccccc4)cc3)c2)n1 | 4.65 |
| CC(C)COC(=O)c1ccc2c(c1)/C(=C/Nc1ccc(S(N)(=O)=O)cc1)C(=O)N2 | -3.89 |
| NS(=O)(=O)c1ccc(Nc2ncc(-c3ccccc3)o2)cc1 | -0.15 |
| Cc1ccc(O)cc1Nc1ccnc2cc(-c3ccccn3)ccc12 | -1.1 |
| COc1cc2ncn(-c3cc(OCc4ccccc4C(F)(F)F)c(C(=O)N(C)C)s3)c2cc1OC | 0.38 |
| COc1ccc(-c2nn3ncccc3c2-c2ccnc(Nc3ccc4c(c3)OCCO4)n2)cc1 | -0.5 |
| COc1cccc(-n2ncc3c(N/N=C/c4ccc(F)cc4)ncnc32)c1 | 0.27 |
| COc1cc(Nc2nccc(Nc3ccc4c(C)n[nH]c4c3)n2)cc(OC)c1OC | -7.99 |
| COc1ccc(-c2cc3c(N)ncnc3o2)cc1 | 1.23 |
| Nc1ncc(-c2cccc(S(N)(=O)=O)c2)c2scc(-c3ccc(F)c(Cl)c3)c12 | -0.36 |
| COC(=O)c1sc(-n2cnc3cc(OC)c(OC)cc32)cc1OCc1ccccc1C(F)(F)F | 3.34 |

| Structure (SMILES) | inhibition [%] |
| --- | --- |
| Clc1ccc(-c2nn3ncccc3c2-c2ccnc(Nc3ccccc3)n2)cc1 | -2.35 |
| CC(=O)NCc1cccc(C#Cc2cncnc2Nc2ccc(OCc3cccc(F)c3)c(Cl)c2)c1 | 4.54 |
| COc1cc2c(cc1Nc1nc(Nc3ccsc3C(N)=O)c3cc[nH]c3n1)N(C(=O)CN(C)C)CCC2(C)C | 1.55 |
| Cc1cccc(Nc2ncc(-c3ccccc3)o2)c1 | 0.64 |
| CCn1c(-c2nonc2N)nc2cnc(Oc3cccc(NC(=O)c4ccc(N(C)C)cc4)c3)cc21 | 0.85 |
| COc1ccc(-c2oc3ncnc(N)c3c2-c2ccc(NC(=O)Nc3cc(C(F)(F)F)ccc3F)cc2)cc1 | 2.02 |
| COc1cc(/C=N/Nc2ncnc3[nH]ncc23)ccc1O | 4.83 |
| Fc1cccc(COc2ccc(Nc3ncnc4sc(-c5ccco5)cc34)cc2Cl)c1 | -0.33 |
| CN1CCC(n2cnc(-c3ccc(F)cc3)c2-c2ccnc(Nc3ccccc3)n2)CC1 | -3.04 |
| CNC(=O)c1cccc(C#Cc2cncnc2Nc2ccc(OCc3cccc(F)c3)c(Cl)c2)c1 | 2.66 |
| CCOc1ccc2c(-c3ccnc(Nc4cccc(C(F)(F)F)c4)n3)cnn2n1 | -2.28 |
| CCN1CCC(CC(=O)Nc2n[nH]c3nnc(-c4cccc(F)c4F)cc23)CC1 | 10.2 |
| FC(F)(F)c1cccc(-c2nn3ncccc3c2-c2ccnc(Nc3ccc4c(c3)OCCO4)n2)c1 | -1.62 |
| CN(C)CCOc1ccc(-c2nc(-c3ccncc3)c(-c3ccc4c(c3)CC/C4=N\O)[nH]2)cc1 | 12.5 |
| Cc1cccc2c1NC(=O)/C2=N\Nc1ccc(S(N)(=O)=O)cc1 | -3.52 |
| COc1cccc(-c2c[nH]c3c(N/N=C/c4ccncc4)ncnc23)c1 | 2.82 |
| COc1ccc(-c2cc(-c3c[nH]nc3-c3ccccn3)ccn2)cc1 | 0.24 |
